Sampled rows, rich in hits. Any-hit rate of the full collection: about 2.1%.
TDP43 rescue: inhibitors of TDP-43 toxicity in yeast; TDP-43 expressing yeast growth rescue, BacTiter-Glo, 24 h; Potency, µM (highest dose often 46.1 µM), for the others: top-dose growth rescue (activation), usual class: activators; actives 1.8% (n = 410,000); note: % of control where 0% means no effect; nearly all actives have a fitted effect of over 50% in size
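Yeast expressing TDP-43 (pregrown in raffinose, seeded at OD600=0.02 in galactose medium) exposed to compounds 24 hr at 30 deg C. Growth read by BacTiter-Glo luminescence; rescue of toxicity appears as increased signal.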
Abeta rescue: compounds reversing amyloid beta toxicity in yeast. yeast expressing A-beta42, growth rescue, OD600, 48 h; response scale: 0% DMSO, 100% iron-clioquinol control. Potency, µM (doses to about 46.1 µM), most hits filed as activators. actives 0.063% (n = 410,000); note: nearly all actives have a fitted effect of over 55% in size
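Yeast growth medium received pinned compounds, then yeast cells expressing toxic A-beta were added; plates incubated at 30 C for 48 hr. Growth read as absorbance at 600 nm, normalized to DMSO and equimolar FeCl3 plus clioquinol controls.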
aSyn rescue: alpha-synuclein toxicity inhibition in yeast. Yeast expressing alpha-synuclein, growth rescue, BacTiter-Glo, 24 h. Potency, µM (doses to about 46.1 µM), for inactives: at the top dose growth rescue (activation), actives largely listed as activators. actives 0.14% (n = 370,000). AID 652106; note: % of control where 0% means no effect; nearly all actives have a fitted effect of over 65% in size
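Readout is rescue of growth in alpha-synuclein-expressing yeast, so inhibitors of toxicity appear as activators. Growth after 24 hr at 30 deg C in galactose medium is quantified by luminescence.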
FUS yeast rescue: FUS proteinopathy suppression in yeast | AID 1347120 | actives 0.24% (n = 390,000) | Potency, µM (highest dose often 76.6 µM), usual class: activators | S. cerevisiae FUS-expressing, growth rescue, OD600, 24 h;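 note: plate controls were DMSO vehicle for no effect and reference control for full effect; nearly all actives have a fitted effect of over 55% in size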
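Steps: raffinose overnight preculture; dilution to OD 0.005 in 2% galactose minimal medium; compound addition (concentration series); 24hr at 30C, 99% humidity; absorbance read at 600 nm.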
* marks the source's active call; other numbers are inactive results. Calls come from the whole dose curve; as a rule, active = well fitted curve in the direction sought with a large enough effect; inconclusive = small, poorly fitted or top-dose-only effect, or another doubt; inactive = no such curve, though single readings can be large; an effect the other way counts as inactive or inconclusive. Potency is the fitted concentration of half-maximal effect.

Results for COc1ccc(Cc2c(C)nn(-c3nc(C)c(C(=O)Nc4cccc(C(C)=O)c4)s3)c2C)cc1 ?
TDP43 rescue: -1%; Abeta rescue: inactive; FUS yeast rescue: inactive

Results for Cc1nnc2sc(-c3csc4c3CCCC4)nn12 ?
TDP43 rescue: 13µM*; Abeta rescue: inactive; aSyn rescue: -3%; FUS yeast rescue: inconclusive

What do the screens show for `CCN(CC)c1ccc(C(=C2C=CC(=[N+](CC)CC)C=C2)c2ccc(N(CC)CC)cc2)cc1`?
TDP43 rescue: -97%; Abeta rescue: inactive; aSyn rescue: -78%; FUS yeast rescue: 35µM*

What do the screens show for `Oc1ccc(C2C[C@H]3CC[C@@H]2C3)cc1O` (stereo partly drawn)?
TDP43 rescue: 14µM*; Abeta rescue: inconclusive; aSyn rescue: 3%; FUS yeast rescue: inactive

What do the screens show for `COc1ccc(C2=C(c3ccc([N+](=O)[O-])cc3)C(=O)OC2)cc1`?
TDP43 rescue: -8%; Abeta rescue: inactive; aSyn rescue: -5%; FUS yeast rescue: inactive

How did CC1CC(C)(C)N(C(=O)NC2CCCCC2)c2ccccc21 (stereo not drawn) do in these assays?
TDP43 rescue: 14µM*; Abeta rescue: inactive; aSyn rescue: -8%

Results for O=C(Nc1ccc(Cl)cc1)OCc1ccccn1 ?
TDP43 rescue: 25%; Abeta rescue: inactive; aSyn rescue: 0%; FUS yeast rescue: inactive

What do the screens show for `Cc1nc2ccc(NS(=O)(=O)c3ccc(F)c(F)c3F)cc2s1`?
TDP43 rescue: 20µM*; Abeta rescue: inactive; aSyn rescue: inconclusive; FUS yeast rescue: inactive

What do the screens show for `CCOC(=O)[C@]12CCCC=C1N(CCCOC)C(=O)[C@@H]2CC(=O)NCc1cccc(C(F)(F)F)c1`?
FUS yeast rescue: inactive

What do the screens show for `O=CNc1ccc2c(c1)Cc1cc([N+](=O)[O-])ccc1-2`?
TDP43 rescue: 22µM*; Abeta rescue: inactive; aSyn rescue: 15%; FUS yeast rescue: inactive

How did Clc1ccc(CSc2nnc(CNc3cccc(Cl)c3)o2)cc1 do in these assays?
TDP43 rescue: -29%; Abeta rescue: inactive; aSyn rescue: 8.9µM*; FUS yeast rescue: inactive

What do the screens show for `CS(=O)(=O)c1ccccc1C(=O)Nc1ccccc1Cc1ccccc1`?
TDP43 rescue: 0%; Abeta rescue: inactive; aSyn rescue: -3%; FUS yeast rescue: inactive

How did COc1ccc(NC(=O)c2cc(-c3cc(Cl)ccc3C)n[nH]2)cc1OC do in these assays?
TDP43 rescue: 20µM*; Abeta rescue: inactive; aSyn rescue: 10%; FUS yeast rescue: inactive

How did O=C(Cn1nnc(-c2ccccc2F)n1)Nc1ccc(Cl)cc1 do in these assays?
FUS yeast rescue: inactive

How did COC(=O)c1cc(-c2cccs2)c(=O)n2c1CCC2 do in these assays?
FUS yeast rescue: inactive

How did CCOc1ccc(C2Nc3c(C)cccc3-c3cc(C)nn32)cc1 (stereo not drawn) do in these assays?
TDP43 rescue: 11µM*; Abeta rescue: inconclusive; FUS yeast rescue: inactive

How did COc1cc(Nc2nc(SCc3cccc(Cl)c3)nc3ccccc23)cc(OC)c1 do in these assays?
TDP43 rescue: 18µM*; Abeta rescue: inactive; FUS yeast rescue: inactive

Results for C#CCN(C[C@H]1[C@H](OC(=O)NCc2ccco2)[C@H](OC(=O)NCc2ccco2)C[C@H]2C(=O)N(c3ccccc3)C(=O)[C@@H]12)S(=O)(=O)c1ccc(C)cc1 ?
TDP43 rescue: 0%; Abeta rescue: inactive; aSyn rescue: 0%; FUS yeast rescue: 16µM*

What do the screens show for `Cc1ccc(C23CC4CC(CC(NC(=O)NN)(C4)C2)C3)cc1`?
TDP43 rescue: inconclusive; aSyn rescue: 4%; FUS yeast rescue: inactive

Results for CCCCC1Cc2[nH][nH]c(=O)c2C(c2ccc(Cl)cc2)O1 (stereo not drawn) ?
TDP43 rescue: 11µM*; Abeta rescue: inactive; aSyn rescue: -5%; FUS yeast rescue: inconclusive

Results for CC(C)(N[C@@H](Cc1c[nH]c2ccccc12)C(=O)NCCCc1ccccc1)C(=O)NCc1ccccc1 ?
FUS yeast rescue: inactive

How did CCCCn1nnnc1C(c1ccccc1)N1CCN(c2c(Cl)cncc2Cl)CC1 (stereo not drawn) do in these assays?
TDP43 rescue: 22µM*; Abeta rescue: inactive; aSyn rescue: -1%; FUS yeast rescue: inactive

How did CCOc1ccc(C(=O)Nc2ccc3nc(SCC(=O)N4CCOCC4)sc3c2)cc1 do in these assays?
TDP43 rescue: 2%; Abeta rescue: inactive; FUS yeast rescue: inactive

What do the screens show for `Cc1ccccc1NCc1cccn1-c1nnc(N2CCOCC2)s1`?
TDP43 rescue: -2%; Abeta rescue: inactive; aSyn rescue: 13µM*; FUS yeast rescue: inactive

What do the screens show for `Cn1c(N)c(C(=O)CSc2ccc3c(c2)OCCO3)c(=O)n(C)c1=O`?
TDP43 rescue: -2%; Abeta rescue: inactive; aSyn rescue: -11%; FUS yeast rescue: inactive

What do the screens show for `Cc1ccc(S(=O)(=O)N2CCN(c3nc(Nc4ccccc4O)nc4ccccc34)CC2)cc1`?
aSyn rescue: 20%

Results for CS(=O)(=O)c1ccc(/C=C2\C=Cc3ccccc32)cc1 ?
aSyn rescue: -1%

How did CC(C)CC(=O)O/N=C1\C(=O)N(c2ccccc2)c2ccccc21 do in these assays?
TDP43 rescue: -14%; Abeta rescue: inactive; aSyn rescue: 1%; FUS yeast rescue: inactive

What do the screens show for `Cc1ccc(Cl)cc1N1CCN(C(=O)c2cnc(N3CCOCC3)c3ccccc23)CC1`?
TDP43 rescue: 22µM*; Abeta rescue: inactive; FUS yeast rescue: 16µM*

How did COc1ccc(-c2cc(NC=O)c3ncc(-c4cccc(C(F)(F)F)c4)n3c2)c(OC)c1 do in these assays?
TDP43 rescue: 16µM*; Abeta rescue: inactive; aSyn rescue: -6%; FUS yeast rescue: inconclusive

Results for CC(=O)Nc1ccc(C2=CC(=O)C[C@H](c3ccc(Cl)cc3)C2)cc1 ?
TDP43 rescue: 35µM*; Abeta rescue: inactive; aSyn rescue: 2%; FUS yeast rescue: inconclusive

How did O=[N+]([O-])c1ccc(Sc2ccncn2)c([N+](=O)[O-])c1 do in these assays?
TDP43 rescue: 35µM*; Abeta rescue: inactive; aSyn rescue: 2%; FUS yeast rescue: inactive

How did Cc1ccccc1Nc1ncnc2c1cnn2C do in these assays?
TDP43 rescue: 7%; Abeta rescue: inactive; aSyn rescue: 1%; FUS yeast rescue: inactive

How did COc1cccc(C(=O)NC(=S)Nc2ccccc2N2CCOCC2)c1 do in these assays?
TDP43 rescue: 13µM*; Abeta rescue: inactive; aSyn rescue: 16%

Results for C[C@H]1[C@@H](NC(=O)c2ccc(O)cc2)CC[C@@]23CCCN2C(=O)CCC[C@@H]13 ?
FUS yeast rescue: inactive

Compound activity (PubChem)
